This passage reports max response, negative = inhibition results from PubChem BioAssay AID652054 (National Center for Advancing Translational Sciences (NCATS), 2013).

Among all 360,000 compounds or so, about 9,100 (2.5%) were called active. Roughly 4% stayed inconclusive and do not appear here. No stated cut-off is given here; in the data, active means max response below about -50%; inconclusive means no clear call, values can overlap the other calls; inactive means above that. The sample as a whole holds a higher share of actives than the screen did.
On the % scale 0 is the no-effect control and ±100 the full control effect.

D(3) dopamine receptor (Homo sapiens), sequence (P35462 whole entry, looked up): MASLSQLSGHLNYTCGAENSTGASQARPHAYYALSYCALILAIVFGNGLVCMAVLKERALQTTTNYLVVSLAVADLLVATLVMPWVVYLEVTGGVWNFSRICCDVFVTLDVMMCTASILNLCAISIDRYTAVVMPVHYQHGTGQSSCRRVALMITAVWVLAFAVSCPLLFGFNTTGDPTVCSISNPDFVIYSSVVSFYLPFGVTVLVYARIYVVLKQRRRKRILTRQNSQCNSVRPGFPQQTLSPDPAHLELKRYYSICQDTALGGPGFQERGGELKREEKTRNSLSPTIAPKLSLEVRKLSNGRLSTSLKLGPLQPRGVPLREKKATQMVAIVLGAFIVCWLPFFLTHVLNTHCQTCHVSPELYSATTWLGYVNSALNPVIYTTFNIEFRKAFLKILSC

This test has as its target D(3) dopamine receptor (Homo sapiens) (UniProt P35462). The experiment in a line: qHTS of D3 Dopamine Receptor Antagonist: qHTS. Particulars: D3R cells, DiscoveRx beta-arrestin luminescence, antagonist mode; stronger effect = lower value. In short, it runs like this: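 Cells expressing the human receptor were seeded at 1500 cells/well, incubated overnight at 37 degrees C in 5% CO2, then exposed to library compounds with dopamine controls for 90 minutes at 37 degrees C before luminescent detection.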
On the technique in general: Quantitative high-throughput screening tests each substance at several concentrations.
With `COC(=O)C1(C(=O)OC)C/C=C\CN(S(=O)(=O)c2ccccc2[N+](=O)[O-])CCC1`, the max response, negative = inhibition was 25.7% (inactive).
As for `O=C(c1ccccc1Oc1ccccc1)N1CCN(c2ccc(F)cc2)CC1`, the max response, negative = inhibition is 11.3% (inactive).
Then `O=S1(=O)CCN(Cc2ccccc2)CC1`, with -8.1% (inactive); and `O=C(NC1CCN(Cc2ccccc2)CC1)c1ccccc1F`, with -72.3% (active); and `COc1ccc(C(CNC(=O)c2cccc(S(=O)(=O)Nc3ccccc3Cl)c2)N2CCOCC2)cc1` (stereo not given), with 22.5% (inactive).
Then `CCOC(=O)c1ccc2[nH]c(C)c(CN3CCN(C)CC3)c(=O)c2c1`, with 0% (inactive); and `CC(C)Nc1nc(N(c2ccccc2)c2ccccc2)nc(-n2ccnc2)n1`, with 16.7% (inactive); and `COC(=O)C[C@H]1C=C[C@@H](NS(=O)(=O)c2ccc(C)cc2)[C@@H](CO)O1`, with 14.9% (inactive).
For the compound `COc1ccc(CN2C(=O)C(CC(=O)NCc3cccc4ccccc34)CC(C(=O)N3CCOCC3)=C2C)cc1` (stereo not given), the max response, negative = inhibition was -2.29% (inactive).
Take `COc1ccc(-n2cc(CN(C)Cc3n[nH]c(=O)[nH]3)c(-c3cccc(F)c3)n2)cc1`: the max response, negative = inhibition was 0.876% (inactive).
As to `CC(C)[C@H](NC(=O)OCc1ccccc1)C(=O)OCc1ccccc1`, the max response, negative = inhibition was -14.6% (inactive).
Turning to `CCCCN(CC)CCNC(=O)c1[nH]c(C)c(C(C)=O)c1C`, the max response, negative = inhibition was -58.3% (active).
In the case of `O=C(Nc1sc2c(c1C(=O)O)CCC2)c1ccccc1F` it was -1.53% (inactive).
Then `Cc1cc(=O)oc2c(C)c(OC(C)C(=O)NC3CCN(Cc4ccccc4)CC3)ccc12` (stereo not given), with 4.52% (inactive); and `O=C(NCCS(=O)(=O)NCc1ccc(F)cc1)c1ccccc1`, with -8.19% (inactive); and `Cc1cccc(C(=O)NC2CCN(CC(=O)Nc3cccc(Cl)c3)CC2)c1`, with -13.9% (inactive).
In the case of `OC(c1ccccc1)(c1ccccc1)C1CCN(CCCOc2ccccc2)CC1` it was -8.6% (inactive); in that of `Cc1ccccc1C(OCCN(C)C)C1CCCCC1` (stereo not given), -100% (active); in that of `COc1ccc(/C=C2\SC(=S)N(CCC(=O)N3CCOCC3)C2=O)cc1OC`, -14.3% (inactive).
In the case of `Nc1nc2c(ncn2[C@@H]2O[C@H](CNS(=O)(=O)N3CCc4ccccc4C3)[C@@H](O)[C@H]2O)c(=O)[nH]1`, the max response, negative = inhibition was 4.77% (inactive).
In the case of `Oc1ccc(Br)cc1/C=N/Nc1ccccn1` it was -57.7% (active); in that of `COc1ccc(CCNS(=O)(=O)c2cccc([N+](=O)[O-])c2)cc1`, -20.3% (inactive).
In the case of `COc1ccc(-n2nnc3c(=O)n(CC(=O)OCc4ccccc4)cnc32)cc1` it was 7.78% (inactive); in that of `CCOC(=O)C1C(=O)NCC1c1ccccc1` (stereo not given), -22.2% (inactive).
With `CC1CCc2[nH]c3ccc(C(=O)N(C)CC(=O)Nc4cccc(F)c4)cc3c2C1` (stereo not given), the max response, negative = inhibition is 3.28% (inactive).
Regarding `OC[C@@H]1CN(Cc2ccc(F)cc2)C[C@H](n2cnc3c(NC4CCCC4)ncnc32)O1`, the max response, negative = inhibition is 4.42% (inactive).
In the case of `CCOC(=O)[C@]12CCC=C1N(Cc1ccco1)C(=O)[C@H](CC(=O)N1CCSCC1)C2` it was 2.85% (inactive); in that of `COc1ccc(OCCCC(=O)Oc2ccc(OC)cc2)cc1`, 12.3% (inactive); in that of `CCCN(CCC)CCNC(=O)c1cc2c(C)nc3ccccc3c2o1`, -52.4% (active).
In the case of `COc1ccc(CN2CCC(C)(Oc3cccc(F)c3)C2)c2ccccc12` (stereo not given) it was -6.36% (inactive).
Regarding `Cc1cccc(C)c1NC(=O)C(c1ccc(C(F)(F)F)cc1)n1c(=O)c(-c2ccco2)nc2ccccc21` (stereo not given), the max response, negative = inhibition was -12.7% (inactive).
Then `Cn1c(Cc2cccc3ccccc23)nnc1SCC(=O)N1CCN(c2cccc(Cl)c2)CC1`, with 0% (inactive); and `CC1=C(C(=O)N2CCOCC2)CC(CC(=O)NCCCN(C)C)C(=O)N1Cc1ccc(C(C)(C)C)cc1` (stereo not given), with 35.5% (inactive).
`COc1ccc(-c2nc3ccc(Br)cn3c2Cc2ccc(C)cc2)cc1OC`: the max response, negative = inhibition was 33.3% (inactive).
For `COc1ccc(-c2c(C#N)cnc(C)c2C)c(O)c1OC`, the max response, negative = inhibition was 9.2% (inactive).
In the case of `OC[C@H]1O[C@@H](c2nc(-c3nc(-c4ccc(F)cc4)no3)cs2)[C@H](O)[C@@H](O)[C@H]1O` it was 0% (inactive); in that of `CC(C)(C)c1ccc(C(=O)N2CCC(C(=O)N3CCCCC3)CC2)cc1`, 7.98% (inactive); in that of `COc1ccc(C(=O)NNC(=O)c2cnccn2)cc1[N+](=O)[O-]`, -63.8% (active).
Then `O=C(NCc1ccc(F)cc1)c1cc(C2CCCCN2C(=O)c2ccccn2)on1` (stereo not given), with -10.1% (inactive); and `COc1cccc(-c2cc(NC(C)=O)c3ncc(-c4cccc(C(C)=O)c4)n3c2)c1`, with 4.06% (inactive); and `CCOc1ccc(C(=O)NC2CCN(S(=O)(=O)CC)CC2)cc1`, with 8.12% (inactive).
As to `CC(C)C[C@H]1CNC(=O)C(=O)N1C[C@@H]1CCCN1C[C@H](Cc1ccccc1)N1C[C@H](CC(C)C)N(CC2CCCCCC2)C(=O)C1=O`, the max response, negative = inhibition is -0.867% (inactive).
In the case of `COc1cccc(C(O)Cc2nc3ccccc3n2C)c1OC` (stereo not given) it was 9.46% (inactive); in that of `O=C1NN(c2ccccc2)C(=O)/C1=C/c1ccc(-c2cccc(C(=O)O)c2)o1`, -54.9% (active); in that of `O=C(c1cc(C(=O)N2CCN(c3ccc(F)cc3)CC2)cc([N+](=O)[O-])c1)N1CCN(c2ccc(F)cc2)CC1`, -2.24% (inactive).
For `CN(C)CCCn1c(=O)n(Cc2ccccc2)c(=O)c2c3c(sc21)CCCCC3`, the max response, negative = inhibition is -52.1% (active).
Consider `O=C(/C=C/c1ccccc1[N+](=O)[O-])OCC(=O)N1CCCC1`, for which the max response, negative = inhibition is 9.84% (inactive).
Then `Cc1nc(C(F)(F)F)ccc1C(=O)N1CCC1(C)C(=O)NS(=O)(=O)c1ccccc1Cl` (stereo not given), with -15.5% (inactive); and `O=C(Nc1ccc(F)cc1)C(CCc1ccccc1)N1CCN(CC(=O)N2CCCC2)CC1` (stereo not given), with -21.4% (inactive); and `COc1cc(C(=O)CCc2ccc3c(c2)OCO3)cc(OC)c1OC`, with -2.22% (inactive).
Turning to `CCC(C(=O)NCc1ccccc1)n1c(Cc2cc(F)cc(F)c2)nc2ccccc21` (stereo not given), the max response, negative = inhibition is 1.57% (inactive).
Then `COc1ccc([C@H]2C[C@@H](n3cc(COC(=O)c4ccccc4)nn3)[C@H](O)CN2C(=O)c2cccs2)cc1`, with -28.2% (inactive); and `CCN(CC)S(=O)(=O)c1cc([N+](=O)[O-])ccc1N=Nc1c(O)n(C)c2ccccc12`, with 3.23% (inactive); and `CCCCC(=O)N(C)c1c(CC)nc2c(OCc3ccc(Cl)cc3Cl)cccn12`, with -63.9% (active).
In the case of `Cc1ccc(NC(=O)N2CCC(O)(c3cccnc3)CC2)cc1` it was 1.47% (inactive); in that of `CC(OC(=O)c1cccc(S(=O)(=O)N2CCOCC2)c1)C(=O)NCC1CCCCC1` (stereo not given), -12.6% (inactive).
In the case of `COc1ccc(N2CCN(Cc3ccc(Br)s3)CC2)cc1` it was -54.8% (active); in that of `CC(=O)Nc1ccc(Nc2c([N+](=O)[O-])cc(S(C)(=O)=O)cc2[N+](=O)[O-])cc1`, -15.9% (inactive); in that of `CCn1c(O)c(N=NC(=O)c2cccc(S(=O)(=O)N3CCCCC3)c2)c2ccccc21`, 6.1% (inactive).
As to `O=C1C(Cl)=C(Oc2ccccc2)C(=O)c2ccccc21`, the max response, negative = inhibition is -90.6% (active).
